Screen size: about 1,200 compounds; about 840 (70%) were called active. The rule behind the calls is not given here. The set was probably picked from earlier hits. Only a sample is shown. A call without a number means that no potency is given here. Potency and affinity values are given separately.

We go through 80 compounds from PubChem BioAssay AID1241 (SRMLSC, 2008).

The nature of this assay: compounds inducing NF-kB luciferase expression – cell-based, SH-SY5Y, dose response (AID 1241). The note with it: SH-SY5Y NF-kB promoter luciferase reporter; series mostly up to 30 µM. On the technique in general: In a reporter assay the amount or activity of a reporter protein is the signal.
In the case of `Cc1ccn2cc(CSc3ccccc3)nc2c1`, the fold induction over control result was “inactive”.
In the case of `CCSc1nnc(NC(=O)c2ccc(C)cc2)s1` it was “inactive”; in that of `Cc1ccc(-c2cc(-c3ccccc3C)[nH]n2)c(O)c1`, “inactive”; in that of `Cc1nc(N2CCCCC2)c2c(-c3cccs3)csc2n1`, “inactive”.
In the case of `Cc1ccc(C(=O)Oc2oc(-c3ccco3)nc2C=Nc2ccc(Cl)cc2)cc1` it was “inactive”.
To `O=c1[nH]c(-c2ccco2)nc2sc3c(c12)CCCC3` belongs “inactive”; to `c1ccc(-c2ccc(-c3nc(-c4cccnc4)no3)cc2)cc1`, “inactive”; to `CC(=O)Nc1ccc2oc(-c3ccccc3)nc2c1`, “inactive”.
For the compound `C=CCSC(=C(C#N)C#N)c1cc2c([nH]1)CCCC2`, the fold induction over control entry is “inactive”.
In the case of `Cc1ccc(-n2c(C)cc(C(=O)CSc3nncs3)c2C)cc1` it was “inactive”.
To `Cc1ccc(C(=O)/C=C/c2cn(CN3CCN(C)CC3)c3ccccc23)cc1` belongs “inactive”; to `OCCC1CN(Cc2ccc3nsnc3c2)CCN1C1CCCC1` (stereo not given), “inactive”; to `C/C(=N\OC(=O)NC(C)C)c1sc(-c2ccc(Cl)cc2)nc1C`, “inactive”.
To `C/C(=N\O)c1sc(-c2ccccc2)nc1C` belongs “inactive”; to `Cc1ccc(Nc2nc3ccccc3[nH]2)nc1`, “inactive”; to `Cc1ccc2c(c1)C(=NC1CCCCC1)c1cc3ccccc3nc1-2`, “inactive”.
As to `Cc1ccccc1C(=O)Nc1cccc(NC(=O)Cn2cnc3c(=O)n(C)c(=O)n(C)c32)c1`, the fold induction over control result was “inactive”.
To `CCOC(=O)c1cc(C(=O)Nc2cccc(C)c2)nn1C` belongs “inactive”; to `CCc1ccc(NC(=O)c2onc(C)c2Cl)cc1`, “inactive”; to `N/C(=N\OC(=O)c1ccc(Br)cc1)c1ccccc1`, “inactive”.
In the case of `COc1ccccc1C(=O)O/N=C(\N)c1ccc(Cl)cc1` it was “inactive”; in that of `N/C(=N\OC(=O)c1ccccc1Cl)c1cccnc1`, “inactive”; in that of `Cc1ccc(/C(N)=N/OC(=O)c2ccc(F)cc2)cc1`, “inactive”.
In the case of `Cc1cc(/C=N/NC(N)=S)c(C)n1-c1ccc(Cl)c(Cl)c1`, the fold induction over control result was “inactive”.
To `COc1cccc(C(=O)Nc2ccc(C3CC3(Cl)Cl)cc2)c1` (stereo not given) belongs “inactive”; to `Cc1onc(-c2c(F)cccc2Cl)c1C(=O)OCn1nnc2ccccc2c1=O`, “inactive”; to `COc1c(Cl)cc(Cl)cc1/C=C/C(=O)c1ccc(NC(=O)c2cccs2)cc1`, “inactive”.
In the case of `Cc1ccc(Nc2n[nH]c(C)c2[N+](=O)[O-])cc1C` it was “inactive”.
In the case of `Oc1cccc2ccc(/C=C/c3c(F)cccc3Cl)nc12` it was “inactive”; in that of `O=C(CCc1nnc(CCCc2ccccc2)o1)NC(C1CC1)C1CC1`, “inactive”; in that of `COc1cc(NC(=O)CSc2nc3ccccc3cc2C)c(C(=O)O)cc1OC`, “inactive”.
Turning to `N/C(=N\OC(=O)COc1cc(Cl)c(Cl)cc1Cl)c1ccccn1`, the fold induction over control result is “inactive”.
In the case of `N/C(=N\OC(=O)Cc1cccc2ccccc12)c1ccccn1` it was “inactive”.
In the case of `N#Cc1cc2ccccc2nc1SCc1ccccn1`, the fold induction over control result was “inactive”.
To `Fc1ccc(-n2nnc(-c3cccnc3Cl)n2)cc1` belongs “inactive”.
In the case of `Clc1ncccc1-c1nnn(-c2ccccc2)n1` it was “inactive”; in that of `Cc1csc(NC(=O)NC2(C(F)(F)F)Oc3ccccc3O2)n1`, “inactive”; in that of `CC(C)c1ccc(NC(=O)c2csnn2)cc1`, “inactive”.
In the case of `CC(=O)Nc1ccc(N=Nc2ccc(O)cc2)cc1` it was “inactive”; in that of `Cc1ccc(NC(=O)Nc2ccc3c(c2)nc(C)n3C)cc1`, “inactive”.
For the compound `COc1ccc(NC(=O)c2noc3c2CCCCC3)cc1`, the fold induction over control result was “inactive”.
In the case of `CS(=O)(=O)c1ccc(C(=O)OCc2nnc(-c3ccc(Cl)cc3)o2)cc1[N+](=O)[O-]` it was “inactive”.
To `COc1ccc(/C=C/C(=O)c2ccccc2)c(OC)c1` belongs “inactive”; to `Cc1nn(C)cc1/C=C/C(=O)c1cccs1`, “inactive”.
To `C(=C\c1nc(-c2ccccc2)no1)/c1ccccc1` belongs “inactive”; to `CNc1oc(/C=C/c2ccccc2)nc1C#N`, “inactive”; to `CCc1ccc(-c2nn(-c3ccccc3)cc2CSC(=N)N)cc1`, “inactive”.
As for `O=C(Nc1ccc2c(c1)OCCO2)c1cccs1`, the fold induction over control entry is “inactive”.
In the case of `Cc1ccccc1-c1noc(-c2ccccc2F)n1` it was “inactive”.
In the case of `Cc1cccc(-c2noc(-c3ccc(Cl)cc3[N+](=O)[O-])n2)c1` it was “inactive”; in that of `CCOC(=O)c1sc(-c2ccc(OC)cc2)cc1N`, “inactive”.
To `COc1ccc(-c2cc(=O)c3cc(C)ccc3[nH]2)cc1` belongs “inactive”; to `N#CC(=C1CCCC1)c1nc(-c2ccccc2)cs1`, “inactive”.
With `Nc1nc(-c2ccc3c(c2)CCCC3)cs1`, the fold induction over control result is “inactive”.
In the case of `O=c1oc2cc(Br)ccc2n1CSC1=NCCS1` it was “inactive”; in that of `CCCCOC(=O)Nc1ccc2c(C)cc(=O)oc2c1`, “inactive”.
In the case of `O=C(Nc1ccc(Cl)cc1)c1ccc(Br)cc1F` it was “inactive”; in that of `Cc1ccc(C(=O)Nc2ccc3c(c2)nc2n3CCSC2)cc1`, “inactive”; in that of `CN1C(=O)/C(=C\C=C2/CCCN2C)N(C)C1=S`, “inactive”.
To `Nc1nonc1-c1noc(COc2ccccc2Cl)n1` belongs “inactive”.
Regarding `COc1ccc(C(=O)NNC(=S)Nc2ccccc2)cc1`, the fold induction over control result is “inactive”.
In the case of `Cc1cccc(Nc2nc3c(s2)CCCC3)c1` it was “inactive”; in that of `COc1ccccc1CNc1ccc(CNc2ncn[nH]2)cc1`, “inactive”; in that of `Oc1ccccc1CNc1ccc(Br)cn1`, “inactive”.
To `O=C(NCCCn1ccnc1)c1cc(-c2ccccc2)on1` belongs “inactive”.
For `O=C(NCCCN1CCOCC1)c1cc(-c2cccs2)on1`, the fold induction over control result was “inactive”.
In the case of `Cc1csc2nc(CSc3ccc(Cl)cc3)cn12` it was “inactive”; in that of `O=C(Cc1cn2ccsc2n1)OCc1ccccc1`, “inactive”.
In the case of `CCOc1cccc2cc(-c3csc(NC(=O)CCC(=O)NCCCN4CCC(C)CC4)n3)c(=O)oc12` it was “inactive”; in that of `Cc1ccc(Nc2ncnc3c2oc2ccccc23)cc1`, “inactive”; in that of `Cc1ccc(N2C(=O)C(NC(=O)c3ccccc3)(C(F)(F)F)C3=C2CC(C)(C)CC3=O)cc1` (stereo not given), “inactive”.
In the case of `COCCn1nnnc1C(CC(C)C)N1CCN(c2cccc(OC)c2)CC1` (stereo not given) it was “inactive”; in that of `CC(C)(C)NC(=O)C[n+]1ccc(C(N)=O)cc1`, “inactive”.
As for `O=C(NCC1CCCO1)c1cc(-c2ccccc2)on1` (stereo not given), the fold induction over control entry was “inactive”.
Regarding `COc1ccc2c(c1)CCc1c(C(=O)NCC(C)C)noc1-2`, the fold induction over control entry was “inactive”.
To `CC(/C=N/NC(=O)c1cccs1)=C\c1ccco1` belongs “inactive”.
In the case of `Cc1ccc(N=C/C(C(=O)C(F)(F)F)=C(\O)c2ccco2)cc1Cl` it was “inactive”; in that of `C/C(=N\NC(=O)c1ccoc1C)c1cccnc1`, “inactive”.
In the case of `CC(=O)CSc1ncnc2c1cnn2-c1ccccc1` it was “inactive”.
Turning to `O=[N+]([O-])c1ccc(F)cc1OCc1nc(-c2cccs2)no1`, the fold induction over control entry was “inactive”.
